Assay [1] can be described thus: BSK_3C_VCAM1: BioMAP Diversity Plus: 3C Assay for Vascular cell adhesion molecule 1 (VCAM1) Biomarker Activity (AID 2282999; active = hit-call score of the fitted dose curve at least 0.9, where 1 is the maximum; inactive = score below 0.9). Particulars: BioMAP 3C HUVEC, VCAM1 ELISA, cytokine-stimulated; actives raise or lower the signal. In outline:
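Human umbilical vein endothelial cells (3C system), biomarker read by ELISA 24 h after dosing; bidirectional fit against DMSO baseline. Cytotoxicity tracked by SRB total-protein staining in parallel cultures at biomarker time.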
(An ELISA detects its analyte on a solid surface through an enzyme-linked reagent.)

Assay [2] is described as follows: BSK_4H_Eotaxin3: BioMAP Diversity Plus: 4H Assay for Eotaxin 3 Biomarker Activity (AID 2283000; active = hit-call score of the fitted dose curve at least 0.9, where 1 is the maximum; inactive = score below 0.9;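 as to outcome: CCL26 protein level quantified by ELISA in parallel with SRB cytotoxicity check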). The conditions noted are these: primary human endothelial cells (HUVEC); actives raise or lower the signal. In outline: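 ELISA quantitation of CCL26 (Eotaxin-3) protein from chemically dosed human vascular endothelial cells at 24 h; increases and decreases both scored relative to DMSO-treated baseline.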

Assay [3] has as its target human Peroxisome Proliferator-activated Receptor alpha (PPARa), PPARA (gene 5465) (UniProt Q07869). Put plainly: ATG_PPARa_TRANS: Attagene TRANS-FACTORIAL HepG2 Assay for human Peroxisome Proliferator-activated Receptor alpha (PPARa) (AID 2283001). In outline: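 HepG2 cells transiently transfected with multiplexed GAL4-UAS reporters driven by exogenous chimeric NR-Gal4 proteins; reporter mRNA measured after 24 h dosing. Read-out by RT-PCR, 6-FAM labelling, HpaI digestion and capillary electrophoresis; gain of signal versus DMSO.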

Assay [4] addresses human Peroxisome Proliferator-activated Receptor delta (PPARd), PPARD (gene 5467) (UniProt Q03181). Kind of assay: ATG_PPARd_TRANS: Attagene TRANS-FACTORIAL HepG2 Assay for human Peroxisome Proliferator-activated Receptor delta (PPARd) (AID 2283002). In outline: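 Fluorescence from capillary electrophoresis of labelled RT-PCR reporter fragments gives the signal; DMSO sets baseline. Cells: HepG2 transiently carrying GAL4-UAS reporter units plus chimeric nuclear receptor-Gal4 proteins, exposed to chemicals for 24 h.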

Read-out in assay [5]: Intercellular Adhesion Molecule 1 (ICAM1), ICAM1 (gene 3383)
Put plainly: BSK_3C_ICAM1: BioMAP Diversity Plus: 3C Assay for Intercellular Adhesion Molecule 1 (ICAM1) Biomarker Activity (AID 2283003; active = hit-call score of the fitted dose curve at least 0.9, where 1 is the maximum; inactive = score below 0.9). The conditions noted are these: primary human endothelial cells (HUVEC); actives raise or lower the signal. The method, boiled down: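 ICAM-1 levels measured by ELISA after HUVEC cultures in the 3C system had been dosed for 24 h. Gain or loss of signal relative to DMSO was fitted in both directions.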

For assay [6], the target named is human Retinoic Acid Receptor beta (RARb), RARB (gene 5915) (UniProt P10826). Put plainly: ATG_RARb_TRANS: Attagene TRANS-FACTORIAL HepG2 Assay for human Retinoic Acid Receptor beta (AID 2283004). In outline: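 Fluorescent capillary-electrophoresis detection of GAL4-UAS reporter mRNA defines the endpoint, with induction over DMSO-treated wells scored as activity. Transiently transfected human hepatoma HepG2 cells expressing exogenous NR–Gal4 proteins are exposed to test chemicals for 24 h.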

Assay [7] deals with Retinoic acid receptor alpha (Homo sapiens) (UniProt P10276). Put plainly: ATG_RARa_TRANS: Attagene TRANS-FACTORIAL HepG2 Assay for human Retinoic Acid Receptor alpha (RARa) (AID 2283005). The method, boiled down: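 HepG2 transiently transfected with multiplex GAL4-UAS reporter units including a human RARa–GAL4 chimera; 24 h compound exposure. Reporter mRNA quantified by RT-PCR, 6-FAM labeling and capillary electrophoresis; gain of signal versus DMSO.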

Assay [8] is described as follows: BSK_3C_Proliferation: Cell Proliferation Assessment in the BioMAP Diversity Plus: 3C Assay (AID 2283006; active = hit-call score of the fitted dose curve at least 0.9, where 1 is the maximum; inactive = score below 0.9;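 as to AC50: potency may reflect either rise or fall in cell number versus DMSO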). The conditions noted are these: primary human endothelial cells (HUVEC). The method, boiled down:
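Read-out is total protein by SRB absorbance at 560 nm, taken as a proxy for relative cell number. Primary human umbilical vein endothelium cultured below confluence was dosed for 48 h, TCA-fixed and SRB-stained; curves were fitted bidirectionally versus DMSO.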

Assay [9] addresses Peroxisome proliferator-activated receptor gamma (Homo sapiens) (UniProt P37231). Put plainly: ATG_PPARg_TRANS: Attagene TRANS-FACTORIAL HepG2 Assay for human Peroxisome Proliferator-activated Receptor-gamma (PPARg) (AID 2283007). The method, boiled down:
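Liver-derived HepG2 cells expressing an exogenous NR-Gal4 chimera alongside GAL4-UAS reporter genes; 24 h exposure. Fluorescence of reporter RT-PCR products, separated by capillary electrophoresis, gives mRNA induction relative to DMSO.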

Assay [10] deals with Nuclear receptor subfamily 1 group I member 2 (Homo sapiens) (UniProt O75469). Kind of assay: ATG_PXR_TRANS: Attagene TRANS-FACTORIAL HepG2 Assay for human Pregnane X Receptor (PXR) (AID 2283008). The method, boiled down:
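Read-out is fluorescence of labelled reporter cDNA fragments separated by capillary electrophoresis after RT-PCR and HpaI digestion. Source: HepG2 cells carrying PXR-GAL4/UAS reporter constructs, treated 24 h; activity fitted upward relative to DMSO.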

For assay [11], the target named is human Retinoic Acid Receptor gamma (RARg), RARG (gene 5916) (UniProt P13631). Kind of assay: ATG_RARg_TRANS: Attagene TRANS-FACTORIAL HepG2 Assay for human Retinoic Acid Receptor gamma (RARg) (AID 2283009). The method, boiled down:
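Transient transfection of HepG2 with multi-reporter constructs, then 24 h chemical treatment. Total RNA isolated, reverse-transcribed, PCR-amplified, fluorescently labelled and resolved by capillary electrophoresis; activity scored as mRNA induction versus DMSO.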

Assay [12] deals with human RAR-related Orphan Receptor beta (RORb), RORB (gene 6096) (UniProt Q92753). Put plainly: ATG_RORb_TRANS: Attagene TRANS-FACTORIAL HepG2 Assay for human RAR-related Orphan Receptor beta (RORb) (AID 2283010). The method, boiled down: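 Readout is reporter-gene mRNA induction, detected as fluorescence after RT-PCR and capillary electrophoresis, fitted for gain of signal against DMSO controls. Transiently transfected HepG2 liver cells carrying GAL4-UAS reporter constructs were treated for 24 hours.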
human RAR-related Orphan Receptor beta (RORb), RORB (gene 6096), sequence (Q92753 whole entry, looked up, the tested form may be a part): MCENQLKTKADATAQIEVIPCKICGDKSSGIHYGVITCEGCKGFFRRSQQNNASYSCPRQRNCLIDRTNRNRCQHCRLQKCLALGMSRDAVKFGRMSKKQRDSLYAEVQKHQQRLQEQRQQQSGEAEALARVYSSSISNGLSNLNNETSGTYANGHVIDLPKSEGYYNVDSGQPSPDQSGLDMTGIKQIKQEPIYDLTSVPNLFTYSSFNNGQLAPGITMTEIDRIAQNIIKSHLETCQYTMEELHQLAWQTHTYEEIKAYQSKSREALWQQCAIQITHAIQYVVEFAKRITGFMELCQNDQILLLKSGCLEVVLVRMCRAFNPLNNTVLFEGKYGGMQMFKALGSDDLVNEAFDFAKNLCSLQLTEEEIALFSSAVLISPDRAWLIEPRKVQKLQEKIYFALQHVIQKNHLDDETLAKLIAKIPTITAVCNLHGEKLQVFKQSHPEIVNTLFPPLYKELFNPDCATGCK

For assay [13], the target named is human RAR-related Orphan Receptor gamma (RORg), RORC (gene 6097) (UniProt P51449). Kind of assay: ATG_RORg_TRANS: Attagene TRANS-FACTORIAL HepG2 Assay for human RAR-related Orphan Receptor gamma (RORg) (AID 2283011). The method, boiled down:
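Chimeric RORg-Gal4 transactivation in transfected HepG2; 24 h exposure; RT-PCR/capillary electrophoresis readout of reporter mRNA, DMSO baseline.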

The target of assay [14] is Retinoic acid receptor RXR-alpha (Homo sapiens) (UniProt P19793). Put plainly: ATG_RXRa_TRANS: Attagene TRANS-FACTORIAL HepG2 Assay for human Retinoid X Receptor alpha (RXRa) (AID 2283012). In outline: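 Transient transfection of human HepG2 with multiple GAL4-UAS reporter constructs; 24 h compound exposure; total RNA isolated, reverse-transcribed, PCR-amplified, 6-FAM labelled, HpaI-cut, resolved by capillary electrophoresis. Positive-direction fit versus DMSO.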
Retinoic acid receptor RXR-alpha (Homo sapiens), sequence (P19793 whole entry, looked up, the tested form may be a part): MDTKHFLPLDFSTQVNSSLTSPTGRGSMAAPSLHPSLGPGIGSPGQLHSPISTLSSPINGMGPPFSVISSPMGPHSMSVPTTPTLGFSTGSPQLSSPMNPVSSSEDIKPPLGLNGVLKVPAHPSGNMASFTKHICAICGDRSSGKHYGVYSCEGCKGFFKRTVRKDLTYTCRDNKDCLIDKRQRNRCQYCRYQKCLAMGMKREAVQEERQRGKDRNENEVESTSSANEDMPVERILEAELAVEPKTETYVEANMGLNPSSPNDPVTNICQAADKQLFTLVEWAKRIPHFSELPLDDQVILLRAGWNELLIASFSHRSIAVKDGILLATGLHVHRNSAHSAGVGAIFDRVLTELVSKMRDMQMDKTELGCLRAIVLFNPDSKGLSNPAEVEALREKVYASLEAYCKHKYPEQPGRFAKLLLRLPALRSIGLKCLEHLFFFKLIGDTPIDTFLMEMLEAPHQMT

The target in assay [15] is human Retinoid X Receptor beta (RXRb), RXRB (gene 6257) (UniProt P28702). Kind of assay: ATG_RXRb_TRANS: Attagene TRANS-FACTORIAL HepG2 Assay for human Retinoid X Receptor beta (RXRb) (AID 2283013). In outline:
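Transfect HepG2 with GAL4-UAS multi-reporter constructs (chimeric NR-Gal4, TRANS format); dose compound 24 h; isolate RNA, RT-PCR, FAM primer extension, HpaI digest; quantify by capillary electrophoresis; positive direction vs DMSO.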

In assay [16] the target is human Thyroid Receptor alpha (THRa1), THRA (gene 7067) (UniProt P10827). Kind of assay: ATG_THRa1_TRANS: Attagene TRANS-FACTORIAL HepG2 Assay for human Thyroid Receptor alpha (THRa1) (AID 2283014). In outline: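 Measured here is mRNA from a GAL4-UAS reporter in transfected HepG2 cells carrying a Gal4-fused receptor, 24 h post-dose. DMSO served as negative control and baseline.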
human Thyroid Receptor alpha (THRa1), THRA (gene 7067), sequence (P10827 whole entry, looked up, the tested form may be a part): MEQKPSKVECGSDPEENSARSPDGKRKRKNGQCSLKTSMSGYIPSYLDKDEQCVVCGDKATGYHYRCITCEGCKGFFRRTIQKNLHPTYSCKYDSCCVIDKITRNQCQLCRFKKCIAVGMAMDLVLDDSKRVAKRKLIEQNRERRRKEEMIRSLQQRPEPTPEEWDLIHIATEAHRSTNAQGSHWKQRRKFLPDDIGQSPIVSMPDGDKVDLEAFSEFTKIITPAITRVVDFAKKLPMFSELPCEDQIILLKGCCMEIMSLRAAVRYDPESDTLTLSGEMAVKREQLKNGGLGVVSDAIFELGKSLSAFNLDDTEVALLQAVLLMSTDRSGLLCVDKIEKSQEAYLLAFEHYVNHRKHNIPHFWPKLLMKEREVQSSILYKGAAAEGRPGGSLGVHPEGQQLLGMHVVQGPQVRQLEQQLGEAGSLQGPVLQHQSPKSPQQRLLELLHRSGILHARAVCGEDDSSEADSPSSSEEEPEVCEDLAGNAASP

Read-out in assay [17]: E-selectin (Homo sapiens) (UniProt P16581)
Kind of assay: BSK_3C_Eselectin: BioMAP Diversity Plus: 3C Assay for Eselectin Biomarker Activity (AID 2283015; active = hit-call score of the fitted dose curve at least 0.9, where 1 is the maximum; inactive = score below 0.9;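 as to outcome: cell surface E-selectin protein quantified by ELISA 24 h after dosing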). The conditions noted are these: primary human endothelial cells (HUVEC); actives raise or lower the signal. The method, boiled down:
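Endpoint derived by bidirectional fitting against DMSO vehicle; signal is ELISA-detected E-selectin from primary HUVEC at 24 h post-dosing, with parallel SRB staining (0.1% SRB, 560 nm) flagging cytotoxicity.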

Read-out in assay [18]: Interleukin-1 alpha (IL1a), IL1A (gene 3552)
Kind of assay: BSK_BE3C_IL1a: BioMAP Diversity Plus: BE3C Assay for Interleukin-1 alpha (IL1a) Biomarker Activity (AID 2283016; active = hit-call score of the fitted dose curve at least 0.9, where 1 is the maximum; inactive = score below 0.9). Particulars: primary human bronchial epithelial cells; actives raise or lower the signal. In outline: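 BE3C primary human bronchial epithelium; cpd 24 h; IL-1a by ELISA; bidirectional fit vs DMSO; parallel SRB (0.1% SRB, 10% TCA fix, 560 nm) for cytotoxicity.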

Read-out in assay [19]: Monocyte Chemoattractant Protein-1 (MCP1), CCL2 (gene 6347)
Kind of assay: BSK_3C_MCP1: BioMAP Diversity Plus: 3C Assay for Monocyte Chemoattractant Protein-1 (MCP1) Biomarker Activity (AID 2283017; active = hit-call score of the fitted dose curve at least 0.9, where 1 is the maximum; inactive = score below 0.9). The conditions noted are these: primary human endothelial cells (HUVEC); actives raise or lower the signal. The method, boiled down: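 Using human vascular primary endothelium, researchers measured MCP-1 by ELISA 24 h after treatment, with DMSO serving as negative control for bidirectional fitting.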

Read-out in assay [20]: Monocyte Chemoattractant Protein-1 (MCP1), CCL2 (gene 6347)
Kind of assay: BSK_4H_MCP1: BioMAP Diversity Plus: 4H Assay for Monocyte Chemoattractant Protein-1 (MCP1) Biomarker Activity (AID 2283018; active = hit-call score of the fitted dose curve at least 0.9, where 1 is the maximum; inactive = score below 0.9). Particulars: primary human endothelial cells (HUVEC); actives raise or lower the signal. In outline: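 ELISA read-out of MCP-1 from human vascular endothelial primary cells taken at 24 hours after compound exposure. Activity was fitted in both directions relative to DMSO, which served as negative control.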

Inconclusive results are not listed. The source made the active and inactive calls. The calls were made as follows, unless noted: active = hit-call score of the fitted dose curve at least 0.9, where 1 is the maximum; inconclusive = response in the unintended direction; inactive = score below 0.9.

From PubChem BioAssay (EPA / NIEHS) come the findings set out here.

Peroxisome proliferator-activated receptor gamma (Homo sapiens), sequence (P37231 whole entry, looked up, the tested form may be a part): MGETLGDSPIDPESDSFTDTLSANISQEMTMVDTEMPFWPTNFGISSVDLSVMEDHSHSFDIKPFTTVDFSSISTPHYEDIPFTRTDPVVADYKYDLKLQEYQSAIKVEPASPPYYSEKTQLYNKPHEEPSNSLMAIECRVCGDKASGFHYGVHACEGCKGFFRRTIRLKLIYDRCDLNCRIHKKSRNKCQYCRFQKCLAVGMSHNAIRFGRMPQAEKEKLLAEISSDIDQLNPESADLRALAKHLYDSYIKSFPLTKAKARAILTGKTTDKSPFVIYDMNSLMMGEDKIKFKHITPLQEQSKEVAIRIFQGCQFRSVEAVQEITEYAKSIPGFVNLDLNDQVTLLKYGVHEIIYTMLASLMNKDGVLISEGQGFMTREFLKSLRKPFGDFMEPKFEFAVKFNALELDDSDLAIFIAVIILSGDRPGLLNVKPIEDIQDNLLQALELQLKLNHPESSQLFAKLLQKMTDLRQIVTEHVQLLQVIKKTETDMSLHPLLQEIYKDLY
human RAR-related Orphan Receptor gamma (RORg), RORC (gene 6097), sequence (P51449 whole entry, looked up, the tested form may be a part): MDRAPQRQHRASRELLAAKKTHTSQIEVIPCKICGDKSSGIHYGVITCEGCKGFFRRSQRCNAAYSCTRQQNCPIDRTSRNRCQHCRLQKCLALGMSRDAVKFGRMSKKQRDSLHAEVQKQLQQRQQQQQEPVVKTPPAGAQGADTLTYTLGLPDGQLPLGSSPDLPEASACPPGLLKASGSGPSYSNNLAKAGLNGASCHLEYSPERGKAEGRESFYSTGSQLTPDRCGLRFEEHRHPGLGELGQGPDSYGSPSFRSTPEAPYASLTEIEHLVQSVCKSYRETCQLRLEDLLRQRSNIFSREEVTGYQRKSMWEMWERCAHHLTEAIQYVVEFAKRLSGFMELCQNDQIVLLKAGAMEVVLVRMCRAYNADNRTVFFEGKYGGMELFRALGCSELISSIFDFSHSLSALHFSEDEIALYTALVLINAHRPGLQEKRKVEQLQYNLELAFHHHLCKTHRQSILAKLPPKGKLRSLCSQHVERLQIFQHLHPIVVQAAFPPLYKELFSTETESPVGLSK
human Peroxisome Proliferator-activated Receptor alpha (PPARa), PPARA (gene 5465), sequence (Q07869 whole entry, looked up, the tested form may be a part): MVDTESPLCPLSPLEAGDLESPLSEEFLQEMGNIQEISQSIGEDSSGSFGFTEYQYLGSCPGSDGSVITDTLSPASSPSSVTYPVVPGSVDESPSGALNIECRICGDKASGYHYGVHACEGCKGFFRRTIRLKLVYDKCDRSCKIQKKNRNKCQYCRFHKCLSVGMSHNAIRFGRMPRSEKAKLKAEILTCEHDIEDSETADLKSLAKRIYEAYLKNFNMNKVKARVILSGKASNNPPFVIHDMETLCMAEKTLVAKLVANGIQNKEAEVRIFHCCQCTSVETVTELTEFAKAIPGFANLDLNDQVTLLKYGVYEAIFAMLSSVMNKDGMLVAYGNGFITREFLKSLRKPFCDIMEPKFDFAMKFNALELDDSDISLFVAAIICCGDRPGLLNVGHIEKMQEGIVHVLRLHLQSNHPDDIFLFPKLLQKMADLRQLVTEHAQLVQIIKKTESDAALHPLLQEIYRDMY
human Peroxisome Proliferator-activated Receptor delta (PPARd), PPARD (gene 5467), sequence (Q03181 whole entry, looked up, the tested form may be a part): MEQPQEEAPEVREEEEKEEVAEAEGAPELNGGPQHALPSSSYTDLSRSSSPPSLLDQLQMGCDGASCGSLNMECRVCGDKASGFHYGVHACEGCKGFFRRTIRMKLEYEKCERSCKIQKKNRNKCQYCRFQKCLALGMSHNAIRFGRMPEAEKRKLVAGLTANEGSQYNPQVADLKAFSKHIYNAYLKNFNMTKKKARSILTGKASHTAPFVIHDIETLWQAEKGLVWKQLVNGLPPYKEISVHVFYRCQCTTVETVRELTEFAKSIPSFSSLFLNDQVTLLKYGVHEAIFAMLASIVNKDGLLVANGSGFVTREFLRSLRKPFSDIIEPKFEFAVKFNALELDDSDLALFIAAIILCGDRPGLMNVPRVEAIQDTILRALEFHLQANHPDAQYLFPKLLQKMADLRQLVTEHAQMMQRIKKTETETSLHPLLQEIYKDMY
E-selectin (Homo sapiens), sequence (P16581 whole entry, looked up): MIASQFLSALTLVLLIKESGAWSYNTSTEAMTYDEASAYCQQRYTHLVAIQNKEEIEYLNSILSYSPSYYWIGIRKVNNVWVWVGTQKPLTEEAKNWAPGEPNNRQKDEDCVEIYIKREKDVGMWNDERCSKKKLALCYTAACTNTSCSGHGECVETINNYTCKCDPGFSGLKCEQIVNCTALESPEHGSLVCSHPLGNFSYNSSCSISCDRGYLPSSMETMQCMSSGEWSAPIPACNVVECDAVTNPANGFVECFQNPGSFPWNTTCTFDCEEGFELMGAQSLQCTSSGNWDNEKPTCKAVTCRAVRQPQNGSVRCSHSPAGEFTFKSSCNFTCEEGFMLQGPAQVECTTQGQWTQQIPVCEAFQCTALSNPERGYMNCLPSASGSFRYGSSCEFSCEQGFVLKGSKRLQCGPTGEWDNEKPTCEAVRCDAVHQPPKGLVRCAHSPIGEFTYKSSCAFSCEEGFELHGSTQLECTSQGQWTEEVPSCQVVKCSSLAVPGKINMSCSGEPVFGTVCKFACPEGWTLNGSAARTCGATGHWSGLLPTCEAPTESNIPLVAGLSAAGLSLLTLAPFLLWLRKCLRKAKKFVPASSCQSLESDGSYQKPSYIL
Nuclear receptor subfamily 1 group I member 2 (Homo sapiens), sequence (O75469 whole entry, looked up, the tested form may be a part): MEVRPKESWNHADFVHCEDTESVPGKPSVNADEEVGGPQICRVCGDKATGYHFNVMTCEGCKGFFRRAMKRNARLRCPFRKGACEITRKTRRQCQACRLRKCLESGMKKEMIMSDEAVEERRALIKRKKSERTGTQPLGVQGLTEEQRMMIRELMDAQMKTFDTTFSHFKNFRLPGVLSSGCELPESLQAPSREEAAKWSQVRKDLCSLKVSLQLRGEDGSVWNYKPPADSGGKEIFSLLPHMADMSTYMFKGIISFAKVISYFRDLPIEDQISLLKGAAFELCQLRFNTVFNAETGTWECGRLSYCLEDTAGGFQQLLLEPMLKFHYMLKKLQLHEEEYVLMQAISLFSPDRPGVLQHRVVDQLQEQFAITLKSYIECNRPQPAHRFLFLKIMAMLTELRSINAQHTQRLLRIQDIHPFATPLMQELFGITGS
human Retinoic Acid Receptor gamma (RARg), RARG (gene 5916), sequence (P13631 whole entry, looked up): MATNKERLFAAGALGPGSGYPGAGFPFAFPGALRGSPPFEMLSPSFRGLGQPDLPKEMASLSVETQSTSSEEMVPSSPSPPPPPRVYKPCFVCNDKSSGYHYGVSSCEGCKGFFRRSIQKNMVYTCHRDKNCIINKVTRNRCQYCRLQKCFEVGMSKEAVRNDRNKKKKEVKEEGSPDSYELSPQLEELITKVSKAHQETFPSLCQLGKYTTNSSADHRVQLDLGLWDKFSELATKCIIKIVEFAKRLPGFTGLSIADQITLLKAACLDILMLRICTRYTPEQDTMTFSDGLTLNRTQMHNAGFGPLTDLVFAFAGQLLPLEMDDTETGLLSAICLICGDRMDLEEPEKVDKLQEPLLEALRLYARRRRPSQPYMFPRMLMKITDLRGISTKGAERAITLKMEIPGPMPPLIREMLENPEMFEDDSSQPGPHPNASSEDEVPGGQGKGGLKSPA

In the case of `CC(C)Oc1cccc(NC(=O)c2ccccc2C(F)(F)F)c1`, the outcome in [1], in assay [2], in [3], in [4], in assay [5] and in assay [6] was inactive. For the same compound, the result in assay [7], in assay [8], in assay [11], in [12], in assay [13] and in assay [14] was inactive. The result in [15], in assay [16], in assay [17], in assay [18], in assay [19] and in [20] was inactive. In addition, the AC50 in [9] is 30.9 µM (active); in [10], 23.4 µM (active).
In the case of `COP(=O)(OC)O/C(C)=C/C(=O)N(C)C`, the outcome in assay [1], in assay [2], in assay [3], in [4], in assay [5] and in assay [8] was inactive. For the same compound, the compound was classed as inactive in assay [9], in [10], in assay [11], in assay [12], in [13] and in assay [16]. In addition, the outcome in assay [17], in assay [18], in [19] and in assay [20] was inactive.
In the case of `CCCCOCN(C(=O)CCl)c1c(CC)cccc1CC`, the AC50 in assay [1] was 27.4 µM (active); in assay [2] it was 36.1 µM (active); in [5] it was 32.2 µM (active); in assay [8], 28.2 µM (active); in [9] it was 1.38 µM (active); in assay [17], 19.3 µM (active). The AC50 in assay [18] was 36.5 µM (active); in assay [19], 30.2 µM (active); in assay [20] it was 25.6 µM (active). For the same compound, the outcome in assay [3], in assay [10], in assay [12], in assay [14], in assay [15] and in assay [16] was inactive.
`O=c1n(Cl)c(=O)n(Cl)c(=O)n1Cl`: the result in [1], in assay [2], in [3], in [4], in assay [5] and in [6] was inactive. Also, the call in [7], in [8], in assay [9], in assay [10], in [11] and in [12] was inactive. The compound was called inactive in [13], in assay [14], in assay [15], in assay [17], in [19] and in assay [20].

The AC50 is the concentration giving half of the maximal activity seen.
